As usually defined, the inhibition is the relative decrease from the control value, in per cent.

In all, about 360,000 compounds went through this assay and about 4,200 (1.2%) were called active. The list comes from a sample in which actives are over-represented; it also holds similar structures and randomly drawn compounds. Unmarked numbers belong to inactive results.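 How the source made its calls: active means mean replicate inhibition at least 60% with every replicate also reaching 60%; inconclusive means only one of the two criteria is met; inactive means mean below 60% and not all replicates reaching 60%.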

The assay can be described thus: PAX8 transcriptional activity inhibition in RMG-I – RMG-I cells, luciferase, single concentration, primary screen (AID 652154).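 Further: luciferase light reporting Pax8 driven TPO promoter activity; plate controls were median of neutral control wells for no effect and mitoxantrone controls for full effect.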 As to conditions: RMG-I TPO-luciferase reporter, SteadyGlo, 24 h; at 12.6 µM; stronger effect = higher value. For orientation: A reporter such as luciferase makes a cellular process visible.
Turning to `C[C@H](CO)N1C[C@H](C)[C@@H](CN(C)Cc2cncnc2)Oc2cc(-c3ccccc3)ccc2S1(=O)=O`, the inhibition was 1.94%.

For the compound `O=C1NC(Cc2ccccc2)c2nc3ccc(Br)cc3c(=O)n2-c2cc3ccccc3cc21` (centres undefined), the inhibition is 34.1%.

With `C[C@H]1CCCCO[C@@H](CN(C)Cc2ccncc2)[C@@H](C)CN([C@@H](C)CO)C(=O)c2cc(NC(=O)Nc3ccc(F)cc3)ccc2O1`, the inhibition is -6.76%.

With `COc1ccccc1NC(=O)N1CCCCN2[C@H](CO)[C@H](c3ccc(C#CC4CC4)cc3)[C@@H]2C1`, the inhibition was 8.7%.

With `C[C@H](CO)N1C[C@H](C)[C@@H](CN(C)C(=O)Nc2ccc3c(c2)OCO3)OCCCC[C@H](C)Oc2ccc(NC(=O)Nc3ccc4c(c3)OCO4)cc2C1=O`, the inhibition was 12%.

In the case of `Cc1cccc(S(=O)(=O)N2C[C@H]3[C@@H](c4ccccc42)[C@H](CO)N3Cc2ccc3c(c2)OCO3)c1`, the inhibition was 32%.

For the compound `CO[C@H]1CN(C)C(=O)c2ccc(NC(=O)CC(F)(F)F)cc2OC[C@@H](C)N(C(=O)c2ccccc2F)C[C@@H]1C`, the inhibition was -20.3%.

With `C[C@H]1CCCCO[C@@H](CN(C)C(=O)NC2CCCCC2)[C@@H](C)CN([C@@H](C)CO)C(=O)c2cc(NS(=O)(=O)c3ccc(Cl)cc3)ccc2O1`, the inhibition was 32.2%.

Consider `CC(=O)N(C)C[C@@H]1Oc2ncc(C#Cc3ccc(F)cc3)cc2C(=O)N([C@H](C)CO)C[C@@H]1C`, for which the inhibition was -8.23%.

For the compound `CCOC(=O)c1c(C)[nH]c2c1-c1ccccc1C(=O)C2=O`, the inhibition was 107% (active).

In the case of `O=C(C1CCOCC1)N1CC(=O)N2[C@H](CO)[C@H](c3ccc(C#Cc4cccc(F)c4)cc3)[C@H]2C1`, the inhibition was -14.5%.

As for `C[C@@H]1CN([C@@H](C)CO)S(=O)(=O)c2ccc(C#CCN(C)C)cc2O[C@@H]1CN(C)S(=O)(=O)c1cccc(F)c1`, the inhibition was -15.8%.

For the compound `O=C(C[C@@H]1CC[C@@H]2[C@H](COC[C@@H](O)CN2C(=O)c2ccccc2F)O1)N1CCOCC1`, the inhibition is 5.42%.

For `COc1ccc(C(=NN)c2ccc(OC)cc2)cc1`, the inhibition was -68%.

With `COCC(=O)Nc1ccc2c(c1)C(=O)N(C)C[C@@H](OC)[C@@H](C)CN(C(=O)Cc1ccccn1)[C@@H](C)CO2`, the inhibition was -15.1%.

Consider `C[C@@H]1CCCCO[C@@H](CN(C)C(=O)NC2CCCCC2)[C@H](C)CN([C@H](C)CO)C(=O)c2cc(NS(=O)(=O)c3ccc(Cl)cc3)ccc2O1`, for which the inhibition was 89.7% (active).

With `C[C@@H]1CN([C@@H](C)CO)C(=O)c2cccc(NS(=O)(=O)c3cn(C)cn3)c2O[C@@H]1CN(C)Cc1ccc(Cl)c(Cl)c1`, the inhibition is -5.72%.

`COc1ccc(S(=O)(=O)Nc2ccc3c(c2)C(=O)N([C@@H](C)CO)C[C@H](C)[C@@H](CN(C)S(=O)(=O)c2ccc(C)cc2)OCCCC[C@@H](C)O3)cc1`: the inhibition is 31.9%.

Turning to `CN1c2ccc(-c3cccc(F)c3)cc2[C@@H]2[C@@H](CCN2C(=O)Nc2ccccc2F)[C@@H]1CO`, the inhibition was 39.3%.

In the case of `Cc1ccc(C)c(S(=O)(=O)N2CCN(CC(=O)Nc3ccc([N+](=O)[O-])cc3)CC2)c1`, the inhibition is 6.46%.

For `COCC(=O)N(C)C[C@H]1[C@@H](c2ccc(-c3cccnc3)cc2)[C@H](CO)N1C(C)=O`, the inhibition is 0.314%.

For the compound `Cn1c(CCN2CCCC2)nc2cc(NS(=O)(=O)c3ccccc3)ccc21`, the inhibition was 119% (active).

Regarding `C[C@@H]1CN([C@@H](C)CO)C(=O)Cc2cc(NS(=O)(=O)c3ccc(Cl)cc3)ccc2O[C@H]1CN(C)Cc1ccc(C(F)(F)F)cc1`, the inhibition was 84.5% (active).

With `CN(CC1CCCO1)S(=O)(=O)c1ccc(C(=O)Nc2ccc([N+](=O)[O-])cc2)cc1` (centres undefined), the inhibition was -4.55%.

As for `CC1=C(C(=O)OC2CCCCC2)C(c2ccccc2F)NC(=O)N1` (centres undefined), the inhibition was 23.9%.

For `C[C@@H]1CN([C@H](C)CO)C(=O)Cc2cc(NC(=O)CCN3CCOCC3)ccc2O[C@@H]1CN(C)S(C)(=O)=O`, the inhibition was -16.5%.

With `Cc1ccc(C)c(N2CCN(C(=O)CCCCCn3c(=S)[nH]c4ccc(N5CCOCC5)cc4c3=O)CC2)c1`, the inhibition is 95% (active).

For `C[C@H](CO)N1C[C@H](C)[C@H](CN(C)C(=O)CCC(F)(F)F)OCCCC[C@H](C)Oc2ccc(NS(C)(=O)=O)cc2C1=O`, the inhibition was -0.897%.

With `C[C@@H]1CN([C@H](C)CO)C(=O)Cc2cc(NC(=O)CCC(F)(F)F)ccc2O[C@@H]1CN(C)Cc1ccncc1`, the inhibition was -1.08%.

Take `C[C@@H]1CCCCO[C@@H](CN(C)CC2CC2)[C@H](C)CN([C@H](C)CO)C(=O)c2cc(NS(=O)(=O)c3ccccc3)ccc2O1`: the inhibition was 3.85%.

With `C#Cc1cc(N2CCN(C(=O)c3ccoc3)CC2)n2nc(-c3cccc(Cl)c3)cc2n1`, the inhibition was 107% (active).

On to `CCCCc1c(-c2ccc(Br)cc2)ncn1CCc1ccccc1OC`, for which the inhibition was 74% (active).

For `O=C(Cc1ccccc1)N1C[C@@H]2[C@H](c3ccccc31)[C@@H](CO)N2C(=O)C1CC1`, the inhibition is 6.8%.

As to `Cc1csc(NC(=O)CSc2nc(=O)cc(N)n2-c2ccc(F)cc2)n1`, the inhibition is -0.606%.

`C[C@@H]1CN([C@H](C)CO)C(=O)c2cccc(NC(=O)Nc3ccccc3)c2O[C@@H]1CN(C)C(=O)NC1CCCCC1`: the inhibition is 9.31%.

Consider `CO[C@H]1O[C@H](CO)[C@@H](OC(=O)Nc2ccccc2)[C@H](OC(=O)Nc2ccc3c(c2)OCO3)[C@H]1OC(=O)Nc1ccc2c(c1)OCO2`, for which the inhibition is 16.9%.

As for `C[C@H](CO)N1C[C@H](C)[C@@H](CN(C)Cc2ccc(-c3ccccc3)cc2)Oc2ccc(NC(=O)CCC(F)(F)F)cc2CC1=O`, the inhibition was 70.4% (active).

For the compound `CS(=O)(=O)N(Cc1ccc(Cl)cc1)c1ccc(C(=O)NCCSCc2ccco2)cc1`, the inhibition was 61.6% (active).

As to `COc1ccc2c3c([nH]c2c1)[C@H](CO)N(C(=O)Nc1ccc(F)cc1)CC31CCN(CC2CCOCC2)CC1`, the inhibition is 27.1%.

In the case of `CN(C)CC#Cc1ccc([C@@H]2[C@H](CO)N3CCCCN(C(=O)NC4CCCC4)C[C@@H]23)cc1`, the inhibition is 6.59%.

Consider `COc1ccccc1-c1ccc2c(c1)[C@H]1[C@H](CCN1S(=O)(=O)c1ccccc1)[C@@H](CO)N2`, for which the inhibition was 48.7%.

On to `CN1[C@@H]2CN(C(=O)c3ccc(F)cc3)c3ccccc3[C@@H]2[C@@H]1CO`, for which the inhibition was -1.94%.

Consider `C[C@H](CO)N1C[C@H](C)[C@H](CN(C)CC2CCCCC2)OCCCC[C@H](C)Oc2ccc(NS(=O)(=O)c3ccc(F)cc3)cc2C1=O`, for which the inhibition was 52.9%.

In the case of `O=C(N[C@H]1CC[C@H](CCn2cc(C3(O)CCCC3)nn2)O[C@H]1CO)C1CC1`, the inhibition is 13.3%.

Regarding `C/C=C/c1ccc([C@@H]2[C@H](CO)N(C(C)=O)[C@H]2CN(CC)C(=O)CN(C)C)cc1`, the inhibition is 9.68%.

In the case of `CC(C)c1cc(N=O)cc(C(C)C)c1O`, the inhibition was 1.72%.

In the case of `C[C@@H]1CN([C@H](C)CO)C(=O)c2cc(NS(=O)(=O)c3cccs3)ccc2O[C@@H](C)CCCCO[C@@H]1CN(C)S(=O)(=O)c1ccc(Cl)cc1`, the inhibition was 32.3%.

For `C[C@H]1CN([C@@H](C)CO)C(=O)Cc2cc(NS(=O)(=O)c3cccs3)ccc2O[C@@H]1CN(C)Cc1ccc(Oc2ccccc2)cc1`, the inhibition was -11%.

`CC[C@H](C)[C@H]1CNC(=O)C(=O)N1CC1CCN(CCc2ccc(OC)c(OC)c2)CC1`: the inhibition is 5.58%.

Turning to `COc1cccc(-c2ccc3c(c2)[C@@H]2[C@@H](CCN2S(=O)(=O)C2=NC(C)C=N2)[C@@H](CO)N3C)c1` (some centres undefined), the inhibition was 19.4%.

On to `CO[C@@H]1CN(C)C(=O)c2ccc(NC(=O)C3CCC3)cc2OC[C@H](C)N(C(=O)CN(C)C)C[C@H]1C`, for which the inhibition is -10.4%.

As for `C[C@H](NC(=O)C[C@H]1C=C[C@H](NS(=O)(=O)c2cccc(F)c2)[C@@H](CO)O1)c1ccccc1`, the inhibition was -17.2%.

`C[C@@H]1CN([C@@H](C)CO)S(=O)(=O)c2ccc(C#Cc3ccccc3F)cc2O[C@H]1CN(C)C(=O)c1ccc2c(c1)OCO2`: the inhibition is 101% (active).

Take `N#Cc1cccc(-c2ccc([C@H]3[C@@H](CO)N4CCCCN(C(=O)Nc5ccccc5)C[C@H]34)cc2)c1`: the inhibition was -12.5%.

Regarding `Cn1cnc(CCNC(=O)[C@H]2[C@H](CO)[C@H]3Cn4c(cccc4=O)[C@H]3N2C(=O)Nc2ccccc2)c1`, the inhibition was -6.72%.

As to `COc1cccc(C#Cc2ccc([C@H]3[C@@H](CO)N(C(=O)c4ccccn4)[C@H]3C#N)cc2)c1`, the inhibition was 92.4% (active).

Turning to `C/C=C/c1ccc([C@H]2[C@@H](C#N)N(C(=O)CN3CCOCC3)[C@@H]2CO)cc1`, the inhibition is -6.35%.

Consider `CO[C@@H]1CC[C@H]2CCOc3c(C#N)cccc3C(=O)N(C)C[C@@H](OC)[C@H](C)C(=O)N(C)C[C@@H]1O2`, for which the inhibition is -5.56%.

`C[C@@H]1CN([C@H](C)CO)S(=O)(=O)c2ccc(/C=C/c3ccccc3)cc2O[C@@H]1CN(C)Cc1ccccc1`: the inhibition is 31%.

Regarding `CN(C(=O)CN1C(=O)S/C(=C\c2ccccc2F)C1=O)C1CCS(=O)(=O)C1` (centres undefined), the inhibition was 10.3%.

`CCNC(=O)Nc1ccc2c(c1)C(=O)N(C)[C@H]1CC[C@@H](CC(=O)N[C@H](C)c3ccccc3)O[C@@H]1CO2`: the inhibition was -19%.

Regarding `COc1ccccc1-c1ccc([C@H]2[C@H](CO)N(C(=O)C3CC3)C23CN(C(C)=O)C3)cc1`, the inhibition is 1.61%.

As to `C[C@@H]1CN([C@H](C)CO)C(=O)c2cc(NS(=O)(=O)c3ccccc3)ccc2O[C@H]1CN(C)S(=O)(=O)c1ccc(Cl)cc1`, the inhibition is 3.11%.

As to `O=C(C[C@H]1CC[C@@H]2[C@H](COC[C@H](O)CN2S(=O)(=O)c2ccc(Cl)cc2)O1)N[C@@H]1CCN(Cc2ccccc2)C1`, the inhibition was 32.3%.

With `CN(C)CCN1CCN(c2cc(-c3cccc(Cl)c3)nc3ccnn23)CC1`, the inhibition is -3.43%.

Take `CCOc1ccc(C(CC(=O)O)n2cnnn2)cc1OC` (centres undefined): the inhibition is 7.25%.

In the case of `CC1Cc2ccccc2N1C(=O)CSc1nnc(-c2ccc(S(=O)(=O)N3CCCC3)cc2)n1C` (centres undefined), the inhibition was 20.8%.

On to `C[C@@H]1CCCCO[C@H](CN(C)CC2CCCCC2)[C@H](C)CN([C@H](C)CO)C(=O)c2cc(NC(=O)Nc3ccc(F)cc3)ccc2O1`, for which the inhibition was 69.8% (active).

As for `CS(=O)(=O)N1CCc2cc(C(=O)Nc3ccccc3)ccc21`, the inhibition was -94%.

These data come from PubChem BioAssay AID652154 (Broad Institute, 2013).
